From paper PMC5700166 come the findings set out here.

Assay in all cases: protein-binding microarray (PBM); PBM: ~300 nM protein, 6 mM HEPES pH 7.8, 80 mM KCl, 0.5 mM EDTA, 0.5 mM EGTA, 6% glycerol, 35 ng/ul poly-dIdC, 1% milk, 1 h, room temperature; Ap Aiptasia and Nv Nematostella (sea anemones) / Co Capsaspora / Aq Amphimedon (sponge) / Dm Drosophila / Hu human; RHD is the Rel homology domain; high values mean tight binding
Common to all, as to details: dsDNA, one strand shown

The target in experiment [1] is T1, GST-Ap-NF-kB RHD (Exaiptasia pallida (Aiptasia), UniProt A0A913YAJ5 2-422).
T1 sequence: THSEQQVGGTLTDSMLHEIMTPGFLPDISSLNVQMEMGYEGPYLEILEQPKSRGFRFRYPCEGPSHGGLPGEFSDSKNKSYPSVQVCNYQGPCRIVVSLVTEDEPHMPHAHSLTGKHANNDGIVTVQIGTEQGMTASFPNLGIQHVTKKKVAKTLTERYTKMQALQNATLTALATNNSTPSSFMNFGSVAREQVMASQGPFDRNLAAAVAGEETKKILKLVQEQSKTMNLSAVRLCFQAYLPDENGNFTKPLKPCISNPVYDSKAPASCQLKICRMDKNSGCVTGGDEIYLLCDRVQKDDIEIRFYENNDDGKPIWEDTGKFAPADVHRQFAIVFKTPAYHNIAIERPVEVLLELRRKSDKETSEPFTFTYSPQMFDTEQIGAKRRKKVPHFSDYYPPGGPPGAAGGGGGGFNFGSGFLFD

The target in experiment [2] is T2, GST-Nv-NF-kB (Cys allele) (Nematostella vectensis, UniProt E5G601 2-411).
T2 sequence: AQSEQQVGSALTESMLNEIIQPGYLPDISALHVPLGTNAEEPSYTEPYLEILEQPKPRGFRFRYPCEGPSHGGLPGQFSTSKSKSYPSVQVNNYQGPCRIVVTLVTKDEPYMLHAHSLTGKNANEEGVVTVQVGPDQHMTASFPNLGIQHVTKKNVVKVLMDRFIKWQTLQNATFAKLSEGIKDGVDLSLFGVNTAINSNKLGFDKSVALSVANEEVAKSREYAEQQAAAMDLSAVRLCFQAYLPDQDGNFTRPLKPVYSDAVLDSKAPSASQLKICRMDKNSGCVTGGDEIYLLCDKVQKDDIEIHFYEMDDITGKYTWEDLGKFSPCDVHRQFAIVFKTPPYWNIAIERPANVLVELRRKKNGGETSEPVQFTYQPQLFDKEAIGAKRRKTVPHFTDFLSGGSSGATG

The target in experiment [3] is T3, GST-Co-NF-kB (Capsaspora owczarzaki, UniProt F1ARL5 200-546).
T3 sequence: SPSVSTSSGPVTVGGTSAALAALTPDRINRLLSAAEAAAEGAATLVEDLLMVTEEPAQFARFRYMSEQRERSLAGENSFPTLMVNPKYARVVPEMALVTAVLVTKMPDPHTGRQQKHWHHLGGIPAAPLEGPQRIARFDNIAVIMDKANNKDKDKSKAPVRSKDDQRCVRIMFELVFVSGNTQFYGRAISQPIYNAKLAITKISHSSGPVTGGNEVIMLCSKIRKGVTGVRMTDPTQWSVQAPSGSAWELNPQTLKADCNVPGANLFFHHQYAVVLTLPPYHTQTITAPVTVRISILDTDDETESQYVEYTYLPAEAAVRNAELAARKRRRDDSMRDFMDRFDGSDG

Experiment [4] addresses T4, GST-Dm-Relish (Drosophila melanogaster, UniProt Q94527 99-473).
T4 sequence: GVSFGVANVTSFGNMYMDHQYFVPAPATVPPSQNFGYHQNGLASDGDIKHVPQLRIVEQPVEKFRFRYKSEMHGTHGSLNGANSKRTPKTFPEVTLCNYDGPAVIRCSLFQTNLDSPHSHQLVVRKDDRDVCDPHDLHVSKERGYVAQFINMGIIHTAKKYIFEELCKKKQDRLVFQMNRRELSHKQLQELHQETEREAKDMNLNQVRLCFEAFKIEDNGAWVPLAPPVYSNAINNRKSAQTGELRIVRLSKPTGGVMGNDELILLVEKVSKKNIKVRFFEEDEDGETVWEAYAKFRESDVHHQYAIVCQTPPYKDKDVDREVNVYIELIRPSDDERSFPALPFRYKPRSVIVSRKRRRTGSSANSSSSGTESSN

For experiment [5], the target named is T5, GST-Aq-NF-kB (Amphimedon queenslandica, UniProt A9Y5G7 2-389).
T5 sequence: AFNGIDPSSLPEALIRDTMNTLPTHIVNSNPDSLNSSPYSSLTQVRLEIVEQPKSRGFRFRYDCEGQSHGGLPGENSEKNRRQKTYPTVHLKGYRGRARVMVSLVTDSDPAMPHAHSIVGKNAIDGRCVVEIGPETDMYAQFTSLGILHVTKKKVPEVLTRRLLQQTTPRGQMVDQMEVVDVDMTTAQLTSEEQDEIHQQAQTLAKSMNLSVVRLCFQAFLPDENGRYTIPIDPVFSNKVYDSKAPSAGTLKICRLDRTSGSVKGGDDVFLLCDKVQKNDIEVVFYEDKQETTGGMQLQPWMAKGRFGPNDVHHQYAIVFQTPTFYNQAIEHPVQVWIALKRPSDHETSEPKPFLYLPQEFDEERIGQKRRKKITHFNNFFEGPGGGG

Consider “CCGATTAACATCACCCGTTTCCCTGATGTTAATCGGGTCTTGATTCGCTTGACGCTGCTG”, for which the binding signal in experiment [1] was 2.8 z-score; in experiment [2] it was 3.24 z-score; in experiment [3], 3.33 z-score; in experiment [4], 1.19 z-score; in experiment [5], 3.03 z-score.
In the same order, the values of “CCGATTAACATCACATATTTCCCTGATGTTAATCGGGTCTTGATTCGCTTGACGCTGCTG” are 3.32 z-score, 4.97 z-score, 4.94 z-score, 1.93 z-score and 5.18 z-score.
For “CCGATTAACATCACGTATTTCCCTGATGTTAATCGGGTCTTGATTCGCTTGACGCTGCTG”, the binding signal in experiment [1] was 3.32 z-score; in experiment [2] it was 4.03 z-score; in experiment [3], 3.79 z-score; in experiment [4] it was 4.26 z-score; in experiment [5] it was 3.99 z-score.
In the same order, the values of “CCGATTAACATCAGATTTTTCCCTGATGTTAATCGGGTCTTGATTCGCTTGACGCTGCTG” are 3.33 z-score, 5.35 z-score, 5.52 z-score, 1.54 z-score and 5.5 z-score.
With “CCGATTAACATCAATATTTCCCATGATGTTAATCGGGTCTTGATTCGCTTGACGCTGCTG”, the binding signal in experiment [1] stood at 2.29 z-score; in experiment [2] it was 3.85 z-score; in experiment [3], 5.1 z-score; in experiment [4], 1.61 z-score; in experiment [5] it was 3.82 z-score.
In the same order, the values of “CCGATTAACATCAGGCTTTCCCATGATGTTAATCGGGTCTTGATTCGCTTGACGCTGCTG” are 1.49 z-score, 2.94 z-score, 2.07 z-score, 2.07 z-score and 2.88 z-score.
“CCGATTAACATCAGAAATCCCACTGATGTTAATCGGGTCTTGATTCGCTTGACGCTGCTG”: the binding signal in experiment [1] worked out at 2.54 z-score; in experiment [2], 2.54 z-score; in experiment [3], 1.65 z-score; in experiment [4], 5.45 z-score; in experiment [5] it was 2.41 z-score.
Consider “CCGATTAACATCAAGTAAATCCCTGATGTTAATCGGGTCTTGATTCGCTTGACGCTGCTG”, for which the binding signal in experiment [1] was 2.24 z-score; in experiment [2], 2.71 z-score; in experiment [3], 1.22 z-score; in experiment [4], 7.89 z-score; in experiment [5] it was 3.24 z-score.
“CCGATTAACATCAGGGGATTAGATGATGTTAATCGGGTCTTGATTCGCTTGACGCTGCTG”: the binding signal in experiment [1] worked out at 4.5 z-score; in experiment [2], 4.8 z-score; in experiment [3], 2.75 z-score; in experiment [4] it was 3.13 z-score; in experiment [5], 3.91 z-score.
“CCGATTAACATCAAGGATTCCCGTGATGTTAATCGGGTCTTGATTCGCTTGACGCTGCTG”: the binding signal in experiment [1] is 2.73 z-score; in experiment [2], 3.43 z-score; in experiment [3], 3.1 z-score; in experiment [4] it was 6.9 z-score; in experiment [5], 3.92 z-score.
“CCGATTAACATCAGGACTTCCCATGATGTTAATCGGGTCTTGATTCGCTTGACGCTGCTG”: the binding signal in experiment [1] stood at 3.08 z-score; in experiment [2], 2.46 z-score; in experiment [3], 1.82 z-score; in experiment [4] it was 7.81 z-score; in experiment [5], 4.72 z-score.
In the same order, the values of “CCGATTAACATCAAATTCCCAGTTGATGTTAATCGGGTCTTGATTCGCTTGACGCTGCTG” are 1.52 z-score, 3.74 z-score, 2.97 z-score, 4.29 z-score and 2.37 z-score.
For “CCGATTAACATCAGGGAACTACATGATGTTAATCGGGTCTTGATTCGCTTGACGCTGCTG”, in that order: 1.52 z-score, 1.1 z-score, 1.62 z-score, 8.31 z-score and 2.44 z-score.
As to “CCGATTAACATCAAACAACCCCCTGATGTTAATCGGGTCTTGATTCGCTTGACGCTGCTG”, the binding signal in experiment [1] is 5.66 z-score; in experiment [2], 4.5 z-score; in experiment [3] it was 2.66 z-score; in experiment [4], 5.24 z-score; in experiment [5] it was 5.17 z-score.
In the same order, the values of “CCGATTAACATCAAAAAACACCCTGATGTTAATCGGGTCTTGATTCGCTTGACGCTGCTG” are 4.07 z-score, 4.18 z-score, 2.93 z-score, 6.06 z-score and 5.32 z-score.
In the case of “CCGATTAACATCAAACAAACCCCTGATGTTAATCGGGTCTTGATTCGCTTGACGCTGCTG”, the binding signal in experiment [1] worked out at 4.35 z-score; in experiment [2], 3.42 z-score; in experiment [3] it was 1.74 z-score; in experiment [4], 3.06 z-score; in experiment [5], 3.95 z-score.
For “CCGATTAACATCACGGGTTTCCCTGATGTTAATCGGGTCTTGATTCGCTTGACGCTGCTG”, in that order: 3.92 z-score, 4.58 z-score, 4.46 z-score, 7.38 z-score and 5.5 z-score.
For “CCGATTAACATCAAAAACTACCCTGATGTTAATCGGGTCTTGATTCGCTTGACGCTGCTG”, the binding signal in experiment [1] was 4.12 z-score; in experiment [2], 3.21 z-score; in experiment [3] it was 3.13 z-score; in experiment [4] it was 5.43 z-score; in experiment [5], 4.72 z-score.
In the same order, the values of “CCGATTAACATCAGGGAGGGTAATGATGTTAATCGGGTCTTGATTCGCTTGACGCTGCTG” are 2.31 z-score, 2.15 z-score, 1.71 z-score, 1.12 z-score and 2.39 z-score.
For the sequence “CCGATTAACATCAGGGATTTCCATGATGTTAATCGGGTCTTGATTCGCTTGACGCTGCTG”, the binding signal in experiment [1] was determined as 4.13 z-score; in experiment [2] it was 3.8 z-score; in experiment [3] it was 1.29 z-score; in experiment [4], 7.94 z-score; in experiment [5] it was 5.39 z-score.
In the same order, the values of “CCGATTAACATCAGGAGTCCCCATGATGTTAATCGGGTCTTGATTCGCTTGACGCTGCTG” are 6.21 z-score, 4.39 z-score, 2.23 z-score, 7.3 z-score and 4.27 z-score.
For “CCGATTAACATCAGACTTCCCCATGATGTTAATCGGGTCTTGATTCGCTTGACGCTGCTG”, in that order: 4.7 z-score, 5.64 z-score, 4.24 z-score, 4.24 z-score and 4.9 z-score.
With “CCGATTAACATCAACAGGGAAAATGATGTTAATCGGGTCTTGATTCGCTTGACGCTGCTG”, the binding signal in experiment [1] was found to be 3.23 z-score; in experiment [2] it was 4.25 z-score; in experiment [3], 2.91 z-score; in experiment [4], 1.32 z-score; in experiment [5], 3.33 z-score.
For the sequence “CCGATTAACATCAGGGGAGAAAATGATGTTAATCGGGTCTTGATTCGCTTGACGCTGCTG”, the binding signal in experiment [1] came out at 4.25 z-score; in experiment [2] it was 5.5 z-score; in experiment [3], 8.56 z-score; in experiment [4], 2.26 z-score; in experiment [5], 3.89 z-score.
Turning to “CCGATTAACATCACCAAAACCCCTGATGTTAATCGGGTCTTGATTCGCTTGACGCTGCTG”, the binding signal in experiment [1] worked out at 4.76 z-score; in experiment [2] it was 3.55 z-score; in experiment [3] it was 1.32 z-score; in experiment [4], 6.02 z-score; in experiment [5] it was 3.55 z-score.
Take “CCGATTAACATCAGGGGTTACCCTGATGTTAATCGGGTCTTGATTCGCTTGACGCTGCTG”: the binding signal in experiment [1] worked out at 6.28 z-score; in experiment [2], 5.58 z-score; in experiment [3], 4.23 z-score; in experiment [4] it was 8.84 z-score; in experiment [5] it was 7.71 z-score.
Take “CCGATTAACATCAAATTCCCAAATGATGTTAATCGGGTCTTGATTCGCTTGACGCTGCTG”: the binding signal amounted to 1.72 z-score in experiment [1]; 3.62 z-score in experiment [2]; 2.55 z-score in experiment [3]; 4.57 z-score in experiment [4]; 2.31 z-score in experiment [5].
Take “CCGATTAACATCAGGAATACCCATGATGTTAATCGGGTCTTGATTCGCTTGACGCTGCTG”: the binding signal in experiment [1] is 4.37 z-score; in experiment [2], 4.62 z-score; in experiment [3] it was 1.39 z-score; in experiment [4] it was 4.16 z-score; in experiment [5], 4.54 z-score.
